Experimental data published in PubChem BioAssay (Tox21).
Records with an inconclusive call do not appear. Unmarked numbers belong to inactive results. Calls follow the shape of the full dose curve.
% is scaled to controls: 0 for no effect and ±100 for the full control effect.

The compounds below were run against Peroxisome proliferator-activated receptor gamma (Homo sapiens) (UniProt P37231) (assay: qHTS assay to identify small molecule antagonists of the peroxisome proliferator-activated receptor gamma (PPARg) signaling pathway (AID 743191; also: nearly all actives have a fitted effect of over 30% in size)). Details: HEK293H PPARg-UAS-bla, beta-lactamase ratio, antagonist, 17 h; series mostly up to 62.6 µM; ratio activity, negative = inhibition: at the top concentration.
Sequence of Peroxisome proliferator-activated receptor gamma (Homo sapiens) (P37231 whole entry, looked up): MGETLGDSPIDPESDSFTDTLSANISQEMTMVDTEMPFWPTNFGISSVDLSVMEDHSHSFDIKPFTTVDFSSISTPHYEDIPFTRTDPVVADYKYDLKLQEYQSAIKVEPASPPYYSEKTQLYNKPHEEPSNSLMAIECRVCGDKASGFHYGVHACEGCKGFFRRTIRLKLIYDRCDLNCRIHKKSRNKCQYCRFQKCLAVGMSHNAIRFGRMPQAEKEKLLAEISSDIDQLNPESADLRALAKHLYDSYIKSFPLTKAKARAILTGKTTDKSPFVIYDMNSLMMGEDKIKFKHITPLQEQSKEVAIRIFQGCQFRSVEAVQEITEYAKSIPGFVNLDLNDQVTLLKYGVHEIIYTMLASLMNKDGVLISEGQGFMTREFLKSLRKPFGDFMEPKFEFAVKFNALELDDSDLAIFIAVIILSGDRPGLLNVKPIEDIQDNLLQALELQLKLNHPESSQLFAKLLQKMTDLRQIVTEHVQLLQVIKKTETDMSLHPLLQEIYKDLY
Outline: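 Beta-lactamase reporter under UAS control in HEK293H PPARg-bla cells; compound treatment 17 h at 37C. Read-out: fluorescence intensity after 1 h room-temperature incubation with LiveBLAzer B/G FRET substrate.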
For `CC[C@@]1(c2ccccc2)NC(=O)N(C)C1=O`, the “ratio activity, negative = inhibition” value was 8.82%. For `CC1(C)S[C@@H]2[C@H](NC(=O)Cc3ccccc3)C(=O)N2[C@H]1C(=O)O` (tested in a mixture with another compound), the “ratio activity, negative = inhibition” value was -2.05%. `CC(CC(=O)Cl)CC(C)(C)C` (stereo not given) was tested, and the “ratio activity, negative = inhibition” value was 14.6% [at 81.1 µM]. With `Cc1ccc(S(=O)(=O)NC(=O)NN2CC3CCCC3C2)cc1` (stereo not given) the “ratio activity, negative = inhibition” value was -1.7%. In the case of `Cc1ccc2cccnc2c1`, the “ratio activity, negative = inhibition” value is reported as 3.8%. `CCCC(=O)CC` was tested, and the “ratio activity, negative = inhibition” value was 4.61% [at 81.1 µM]. `CN(C)CCCN(C)C` gave a ratio activity, negative = inhibition of 4.44% [at 5.95 µM]. With `O=Cc1ccc(C(=O)O)cc1` the “ratio activity, negative = inhibition” value was -1.37% [at 81.1 µM]. In the case of `C=C(C)C(=O)OCCCC`, the “ratio activity, negative = inhibition” value is reported as -2.12% [at 81.1 µM]. In the case of `CC(O)CCCCn1c(=O)c2c(ncn2C)n(C)c1=O` (stereo not given), the “ratio activity, negative = inhibition” value is reported as 0.24%. With `CCOC(=O)CC` the “ratio activity, negative = inhibition” value was -3.11%. In the case of `CC/C=C\CCCCCCCCCCOC(C)=O`, the “ratio activity, negative = inhibition” value is reported as 9.93%. With `CN1C(CCl)Nc2cc(Cl)c(S(N)(=O)=O)cc2S1(=O)=O` (stereo not given) the “ratio activity, negative = inhibition” value was 5.79%. With `CC(=O)SCC(CC(=O)c1ccc(C)cc1)C(=O)O` (stereo not given) the “ratio activity, negative = inhibition” value was -6%. With `O=S(=O)(O)CC(O)CCl` (stereo not given) the “ratio activity, negative = inhibition” value was 2.27%. With `N[C@H]1C(O)O[C@H](CO)[C@@H](O)[C@@H]1O` (stereo not given in full) the “ratio activity, negative = inhibition” value was -0.3%. In the case of `C=CCN1CCc2nc(N)sc2CC1`, the “ratio activity, negative = inhibition” value is reported as 4.33%. With `Cc1ccc(O)c([N+](=O)[O-])c1` the “ratio activity, negative = inhibition” value was 4.76% [at 81.1 µM]. For `OCCC(F)(F)C(F)(F)C(F)(F)C(F)(F)C(F)(F)C(F)(F)F`, the “ratio activity, negative = inhibition” value was -1.11%. With `CN(C)c1cc(NC(=O)CNC(C)(C)C)c(O)c2c1C[C@H]1C[C@H]3[C@H](N(C)C)C(=O)C(C(N)=O)=C(O)[C@@]3(O)C(=O)C1=C2O` the “ratio activity, negative = inhibition” value was -11.8%.
